# Laboratory results from publication PMC12136788.
# In all, about 24,000 sequences were measured (“enrichment r”: median about 0.99, highest 2% from about 3.7 on). The full list was thinned out, with the highest values kept by preference.
# T1: UNK ZnF1-3 (human, UniProt Q9C0B0 31-174)
# T1 sequence: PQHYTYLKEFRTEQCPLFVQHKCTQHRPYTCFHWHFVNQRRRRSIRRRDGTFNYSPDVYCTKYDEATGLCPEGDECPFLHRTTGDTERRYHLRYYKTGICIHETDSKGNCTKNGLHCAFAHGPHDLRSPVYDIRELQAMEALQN
# B1: chrX:140365796:140365797:-_ENSMUSG00000031285_ENSMUST00000033642|mus_mus|mus_mus_mus_hu_False|48_108 (ssRNA)
# RNA: GGGAGUUCUACAGUCCGACGAUCCUUCUCAUUACUUAGUGCCUGCAAGGUUCUGGUUCGGUAGAAGCUACAGUGGGCGCUGUGAGUGGGACUUGGAAACCCAUUCAUCCGGGAGCCUCGCAUGUUCCUGGAUGUCUUAUCUCUCAACAGAGGAUUGAGCAUCA
# B2: chr11:100882373:100882374:+_ENSMUSG00000019302_ENSMUST00000044721|mus_mus|mus_mus_mus_hu_True|28_28 (ssRNA)
# RNA: GGGAGUUCUACAGUCCGACGAUCUUCCUGGUUUGUGUUGAUUUCCUUCAGUUCAUUUUCAAUCUUCUCAAAAUUGGCCUCUAAGUCAAUCAUGUCCCGGGGGAAGGGCACCUCUGGGUUUUCACCGGUGUCCAUAAUCGGAAUCAACAGAGGAUUGAGCAUCA
# B3: chr1:88750987:88750988:+_ENSMUSG00000053333_ENSMUST00000065694|mus_mus|motif|central (ssRNA)
# RNA: GGGAGUUCUACAGUCCGACGAUCUGAUAAGCCUCUUGUGUCCUGUGGUAUGGGGGUGUUCUCAUCUUUCAUAACUGGAGUACGGGAAUCUUCUUUUCCUCUGUCAGGAGUAGAGAUUGACAAUUUCUUAACACCAUCAACCAGCAACAGAGGAUUGAGCAUCA
# B4: chr1:225611761:225611762:-_ENSG00000143815_ENST00000272163|hu_mus|hu_hu_hu_mus_True|8_108 (ssRNA)
# RNA: GGGAGUUCUACAGUCCGACGAUCCCAGGCCAUCGACCUCUGACCACUUCACCCUCAACAAACUUCCUACUUGGCAUUUUCUAAAAUUAGUCUGGCCGCGCUCCGGCGGGAACUCCAGCCACUCCAGGGAGAAUAGUAGCAGCCCAACAGAGGAUUGAGCAUCA
# B5: chr1:180971808:180971809:-_ENSG00000135823_ENST00000258301|hu_mus|FALSE|FALSE (ssRNA)
# RNA: GGGAGUUCUACAGUCCGACGAUCUUUUCUUAUGCUCAAUUCAGUUGCAUCCAAGUUGAAUUUUCUAGGAUUUGCUUCAACUAUGCUGAUGGUUUCAUCGAGGUCCUCCAGAUCCCACUCUAUGCUGCGGAGAUUGUUCCUCAGCAACAGAGGAUUGAGCAUCA
# B6: 5721493_5721695_819_3pUTR_ENSMUSG00000024937_ENSMUST00000075606|mouse|control|control (ssRNA)
# RNA: GGGAGUUCUACAGUCCGACGAUCCUCCUCAUCACUCUCAGCAAAGUCAUCCAGGUUUCCCACGUCACUAGGCUUCACACUCAUGAGGCUGGCCAGACUCUGCAUGUCAUCAUCCGUGGCACGGCCUUCUCGCAGCAGCACCCCCAACAGAGGAUUGAGCAUCA
# B7: chr8:81717444:81717445:+_ENSMUSG00000071064_ENSMUST00000098614|mus_mus|FALSE|FALSE (ssRNA)
# RNA: GGGAGUUCUACAGUCCGACGAUCUAAUGUACACAAACCUUGACAGUAUGAGCGUCUGAACAUAAUAUGAGGAGUUAAAAAAAAAGAAAGAAAGAAAGAAAGAAAGAAAGAGAGAGAGAAAGAAAAGAAAGGACAGGAGAGAGACAACAGAGGAUUGAGCAUCA
# B8: chr10:33214929:33214930:-_ENSG00000150093_ENST00000302278|hu_hu|hu_hu_hu_mus_True|18_78 (ssRNA)
# RNA: GGGAGUUCUACAGUCCGACGAUCAACAAGUUCAUUGAAAAACUCUCCUCUGUCAGUAAGACUGAGCACAUUUUUGUAGCUAAAUGGGCUGGUGCAGUUUUGUUCACUUGUACAAGGGUUCCUGAGCUUUGCUGGGGUUGUGCUCAACAGAGGAUUGAGCAUCA
# B9: chr1:178664722:178664723:-_ENSMUSG00000057335_ENSMUST00000057037|mus_mus|motif|central (ssRNA)
# RNA: GGGAGUUCUACAGUCCGACGAUCAGUCGUUGUUGCUGUCUUGCAGGGUCCUUACAAAUGUGUAAGACUGACAAAGGGUUACGGUGGACCUACAGGGAAACACAGAAGCAAUUCAAUGACUGGGAGUGCAACUAUCAACUACUCCAACAGAGGAUUGAGCAUCA
# B10: chr2:47387792:47387793:-_ENSG00000143933_ENST00000272298|hu_hu|motif|central (ssRNA)
# RNA: GGGAGUUCUACAGUCCGACGAUCUUAGGACAAUGACAGUAAGAUAAGGGAAGAAAACAUGGAGGAAUGAAGUCCGGAUUACGGUACAUGCAUAUUUUUUUGACAGUAGGGAGAAACCUUUUACAGAUAAGUUACAAACAAAGACAACAGAGGAUUGAGCAUCA
# B11: chr19:8913615:8913616:-_ENSMUSG00000071658_ENSMUST00000096259|mus_hu|mus_mus_mus_hu_False|1_38 (ssRNA)
# RNA: GGGAGUUCUACAGUCCGACGAUCAGGGUACCAAAACCUUCUGCCUGAAAUGGGUGCCCCACCCAGUAGGGAGUUGCAGCUGAAAGUAUCUGAUGCACUGACAGUUACUAUACGAAAGGAGGCCCCUGGGGAGGGCCCGAGAUCCAACAGAGGAUUGAGCAUCA
# B12: chr4:148551591:148551592:-_ENSMUSG00000063077_ENSMUST00000060537|mus_hu|mus_mus_mus_hu_False|28_68 (ssRNA)
# RNA: GGGAGUUCUACAGUCCGACGAUCACCUGACAAAAUUAAAUAUCCCUGUAAAUUAGACAAUAAGCAGCAGGUAACAAAGUCUUUGCUUUGGAAUAUGUGCCAGGAAAAAUCAUGUUUUUUUUAGAUCUCAAGAGACAGUUCACACAACAGAGGAUUGAGCAUCA
# B13: chr2:49626764:49626765:+_ENSMUSG00000026764_ENSMUST00000028102|mus_hu|FALSE|FALSE (ssRNA)
# RNA: GGGAGUUCUACAGUCCGACGAUCGCACACAUCUGUACACACAGAAACUCUACACAGCUCAAAAGACCUGAAACUGGUGUACUGCAGAUGGCUGGAGUAAGCAAGUAUAAAAAAAAAAUGGAAACUGUAGGGGGGGAAAAAUAACAACAGAGGAUUGAGCAUCA
# B14: chr17:57746147:57746148:+_ENSG00000141367_ENST00000269122|hu_hu|FALSE|FALSE (ssRNA)
# RNA: GGGAGUUCUACAGUCCGACGAUCUUGCCCAGUCUUGCAAGCUGCCUGAAUAUAUUUAAAGUGCACAUCUGGGUCCUGGCUAAAGUUAACAAUGGAUCCCAGAAAAUAAAAGAGACCUUCAAAACUCUUGAAAGAUUCAAAAAGCAACAGAGGAUUGAGCAUCA
# B15: chr19:8913615:8913616:-_ENSMUSG00000071658_ENSMUST00000096259|mus_hu|mus_mus_mus_hu_False|98_108 (ssRNA)
# RNA: GGGAGUUCUACAGUCCGACGAUCAGGGGGGCACCAAACCCUGCCUCAAAUGGGUGCCCCACCCAGUAGGGAGUUGCAGCUGAAAGUAUCUGAUGCAGAAGCAGUGACUAUACGAAAGGAGGCCCCUGGGGAGGGCCAGGCCAGCAACAGAGGAUUGAGCAUCA
# B16: chr13:55803104:55803105:+_ENSMUSG00000045767_ENSMUST00000057844|mus_hu|FALSE|FALSE (ssRNA)
# RNA: GGGAGUUCUACAGUCCGACGAUCGCACAGCACCAGUAAGUAGAUGUGCUGGAGGGUAGAGGAAGAGGAAUGAAUGUACGAAAGGCAGGGGAGAAAGGGAAGGGUAUGUAUAACAAAAUAAGGAAGGAAAAUAAACUGAAAGGGCAACAGAGGAUUGAGCAUCA
# B17: chr1:58468927:58468928:-_ENSMUSG00000026034_ENSMUST00000148330|mus_mus|mus_mus_mus_hu_False|18_48 (ssRNA)
# RNA: GGGAGUUCUACAGUCCGACGAUCAAUUACUGAAAAAGAUGUUCAUUACCUUAGCUAUGUACUUAAUGAACCAAAUUACCCAAACAACAUAAAAUGUGCAAUAUAAAAAUGUUAAGAAAAUAACUUACUGUACAAAAUAACUUACAACAGAGGAUUGAGCAUCA
# B18: chr10:112657927:112657928:+_ENSG00000150593_ENST00000280154|hu_mus|FALSE|FALSE (ssRNA)
# RNA: GGGAGUUCUACAGUCCGACGAUCAAAAAAAAAAAAAAAAAAAAAAACAAUAACAAAAACAAAAGGAAAAGAAAACCUGUACUGACAACUCUUACAGUUGAGAUCUGUUCUUGGUAACACCUAAGACUGUAAGAGUUGCUGUGCCAACAGAGGAUUGAGCAUCA
# B19: chr7:54825262:54825263:-_ENSG00000132432_ENST00000352861|hu_hu|hu_hu_hu_mus_False|68_108 (ssRNA)
# RNA: GGGAGUUCUACAGUCCGACGAUCCUGACUUGGCUCAUCCACAAACUGCAUUACCUGAUCCAUGUUUUACCCAACCGGGAUUGAGAGCGUAGAGACACGUAGCUCAGGAGAGAACCGAGCCCAACGGAACCGGAAGCUGGCAACCAACAGAGGAUUGAGCAUCA
# B20: chr5:73697939:73697940:+_ENSMUSG00000029152_ENSMUST00000031038|mus_mus|motif|central (ssRNA)
# RNA: GGGAGUUCUACAGUCCGACGAUCUCCUUGGGCAAUAUGGUCAGUAAUACCAGUGGGAGUGGACUCGUUCAUAGAAGCACGGAAUGGAAUUGGCUCAUAACGAGGAAGCGCCUCCUUUUCUAUGUUGUCUGCUGCUGGAGAUGUCAACAGAGGAUUGAGCAUCA
# B21: chr10:98281081:98281082:-_ENSG00000077147_ENST00000371142|hu_mus|motif|central (ssRNA)
# RNA: GGGAGUUCUACAGUCCGACGAUCAUCGCAAUACAGUCCCCCAGUCAGUCUGUACAUCCAAAUGCAUCCAGGAACCGGCACCGGCGCGACAUUAUUAAUGUUAUAUACAUUUAUUGCCCCCCUUGUUUUGUUUAAUAAUUUCUUCAACAGAGGAUUGAGCAUCA
# B22: chr2:47388980:47388981:-_ENSG00000143933_ENST00000272298|hu_mus|hu_hu_hu_mus_True|68_98 (ssRNA)
# RNA: GGGAGUUCUACAGUCCGACGAUCUUCAUCUGUUAACUUCUCUCCAAGGUUUGUCAUCACAUGGCGAAGUUCUGCAGCACUAAUAUAGCCAUUGCCAUCCUUAUCAAACACACGGAAUGCUUCUCUAAUCUCUUCUUCACUGUCCAACAGAGGAUUGAGCAUCA
# Biological target: T1, UNK ZnF1-3
# Test: nsRBNS (natural sequence RNA bind-n-seq); RBNS binding buffer (assumed for nsRBNS): 25 mM Tris pH 7.5, 150 mM KCl, 3 mM MgCl2, 0.01% Triton X-100, 500 ug/ml BSA, 20 U/ml SUPERase-In, 4 C; UNK is unkempt and MSI1 is Musashi-1; names of the RNAs are library labels; protein concentration not given here; high values mean tight binding
row,Binder,binding signal [enrichment R]
1,B1,0.604
2,B2,0.609
3,B3,0.776
4,B4,1.34
5,B5,0.284
6,B6,0.928
7,B7,4.04
8,B8,1.36
9,B9,1.23
10,B10,1.89
11,B11,1.39
12,B12,1.18
13,B13,9.96
14,B14,2.24
15,B15,1.63
16,B16,5.32
17,B17,0.974
18,B18,8.87
19,B19,1.72
20,B20,1.27
21,B21,1.36
22,B22,0.882
